According to PubChem BioAssay (Tox21):
Records with an inconclusive call do not appear. Activity calls are given as the source filed them. Unless noted, calls come from the whole dose curve.

test system: not listed separately; assay: cAMP Responsive Elements (CRE) small molecule antagonists, cell-based qHTS assay (AID 1963591; active = well fitted inhibition curve with a large enough effect in the signal ratio in the repeat runs, not every such curve was filed as active; the % refers to the signal ratio; note: potency is the fitted concentration of half-maximal effect); details: CRE-bla HEK293T, beta-lactamase FRET ratio; series mostly up to 92.4 µM; activity change, negative = inhibition: at the top concentration
Procedure, shortened: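 Stimulation used NKH477 at a final 0.25 uM for 3 h in compound-treated CRE-bla HEK293T cells, seeded 18 h beforehand. Reporter activity was measured with LiveBLAzer B/G FRET substrate after 2 h at room temperature.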
% is set by controls: 0 for no effect and ±100 for the full control effect.

Compound	activity change, negative = inhibition	Potency
CC(C)COC(=O)c1ccc(N)cc1	-0.336% [at 42.4 µM] (inactive)	
CCCc1cc(C(N)=S)ccn1	-6.31% [at 42.4 µM] (inactive)	
CCCCCCCCCCCCCCO		inactive
CCO/C([O-])=N/c1c[n+](N2CCOCC2)no1	-21.5% [at 42.4 µM] (inactive)	
CSc1cnccn1	-10.4% (inactive)	
CCCCCCCOC(C)=O	-1.31% (inactive)	
CCc1cnc(C(=O)O)c(C(=O)O)c1	-6.1% (inactive)	
NS(=O)(=O)c1ccc(NC(=O)CCC(=O)O)cc1	-2.04% [at 42.4 µM] (inactive)	
COc1ccc(C(=O)CC(=O)c2ccc(C(C)(C)C)cc2)cc1		inactive
CCC1COC(=O)O1 (stereo not drawn)	-10.2% (inactive)	
CC(C)(C)c1ccc(CCC=O)cc1	-0.76% (inactive)	
FC(F)(F)c1cccc(Cl)c1	-3.66% (inactive)	
Nc1ccc(NCCO)c([N+](=O)[O-])c1	11.3% (inactive)	
IC(I)I		inactive
Cc1cccc(Cl)c1	7.26% (inactive)	
CC1=CCC(C(C)C)=CC1	1.18% (inactive)	
CCCOCCOCCOCCO	-15.4% (inactive)	

Compound	activity change, negative = inhibition	Potency
O=[N+]([O-])c1ccc(F)cc1F	0.598% (inactive)	
CC(=O)N(c1onc(C)c1C)S(=O)(=O)c1ccc(N)cc1	4.19% [at 42.4 µM] (inactive)	
OC[C@H]1O[C@@H](O[C@H]2[C@H](O)[C@@H](O)[C@H](O)O[C@@H]2CO)[C@H](O)[C@@H](O)[C@H]1O	3.18% (inactive)	
c1ccc2c(c1)CCC2	2.42% (inactive)	
CN(C)c1ccc(/C=C/c2ccc([N+](=O)[O-])cc2)cc1	1.12% [at 8.39 µM] (inactive)	
NCCC(O)(P(=O)(O)O)P(=O)(O)O	-4.14% [at 42.4 µM] (inactive)	
CO[Si](OC)(OC)c1ccccc1	-7.25% (inactive)	
O=C(c1ccc(Cl)cc1)c1ccc(Cl)cc1	7.58% (inactive)	
CC[C@H]1CN2CCc3cc(OC)c(OC)cc3[C@@H]2C[C@@H]1C[C@H]1NCCc2cc(OC)c(OC)cc21		1.68 µM (active)
CC(C)c1cccc(O)c1	-15.9% (inactive)	
CC(C)CC=O	10.1% (inactive)	
COc1cccc(OC)c1C(=O)N[C@@H]1C(=O)N2[C@@H]1SC(C)(C)[C@@H]2C(=O)O	-1.05% [at 42.4 µM] (inactive)	
O=P(OC(CCl)CCl)(OC(CCl)CCl)OC(CCl)CCl	-3.08% (inactive)	
CC/C=C\CC1=C(C)CCC1=O	13.8% (inactive)	
c1ccc2c(c1)CCc1ccccc1N2	-67.7% (inactive)	
CCCCOC(=O)C(C)OC(=O)CCC (stereo not drawn)	-2.95% (inactive)	
CCCC=O	-1.56% (inactive)	

biological target: Beta-2 adrenergic receptor (Homo sapiens) (UniProt P07550); assay: Adrenergic beta2 receptor (ADRB2) small molecule antagonists, cell-based qHTS assay (AID 1963592); details: CHO-ADRB2 cells, isoproterenol-stimulated cAMP HTRF ratio, 0.5 h; series mostly up to 92.4 µM; activity change, negative = inhibition: at the top concentration; note: nearly all actives have a fitted effect of over 50% in size
Sequence (P07550 whole entry, looked up): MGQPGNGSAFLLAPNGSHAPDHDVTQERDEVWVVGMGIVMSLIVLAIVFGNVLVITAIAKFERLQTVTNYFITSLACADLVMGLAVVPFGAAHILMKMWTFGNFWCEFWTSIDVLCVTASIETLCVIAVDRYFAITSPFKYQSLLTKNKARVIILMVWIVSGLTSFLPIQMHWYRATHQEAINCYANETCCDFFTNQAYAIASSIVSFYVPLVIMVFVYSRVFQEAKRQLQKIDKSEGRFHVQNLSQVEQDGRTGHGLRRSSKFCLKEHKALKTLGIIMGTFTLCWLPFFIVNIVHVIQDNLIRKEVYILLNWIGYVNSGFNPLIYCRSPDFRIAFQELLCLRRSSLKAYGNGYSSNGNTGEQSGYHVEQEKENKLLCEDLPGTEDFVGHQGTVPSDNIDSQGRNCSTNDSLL
Procedure, shortened: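 Assay format: CHO-ADRB2 cells, 18-20hr seeding at 37C/5% CO2, then compound plus 1nM isoproterenol agonist mix for 0.5hr RT. Homogeneous time-resolved fluorescence cAMP detection after 1hr, expressed as 665/615 nm ratio.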

Compound	activity change, negative = inhibition	Potency
CCCc1cc(C(N)=S)ccn1	-0.253% [at 42.5 µM] (inactive)	
CCCCCCCCCCCCCCO		inactive
CCO/C([O-])=N/c1c[n+](N2CCOCC2)no1	-0.601% [at 42.5 µM] (inactive)	
O=C(O)c1ccco1	2.27% (inactive)	
CSc1cnccn1	4.82% (inactive)	
CCCCCCCOC(C)=O	4.3% (inactive)	
CCc1cnc(C(=O)O)c(C(=O)O)c1	-15.5% (inactive)	
NS(=O)(=O)c1ccc(NC(=O)CCC(=O)O)cc1	0.887% [at 42.5 µM] (inactive)	
COc1ccc(C(=O)CC(=O)c2ccc(C(C)(C)C)cc2)cc1		inactive
CCO[Si](OCC)(OCC)c1ccccc1	3.95% (inactive)	
CCC1COC(=O)O1 (stereo not drawn)	0.441% (inactive)	
CC(C)(C)c1ccc(CCC=O)cc1	-0.665% (inactive)	
FC(F)(F)c1cccc(Cl)c1	1.17% (inactive)	
IC(I)I		inactive
Cc1cccc(Cl)c1	16% (inactive)	
CC1=CCC(C(C)C)=CC1	-1.21% (inactive)	
CC1(C)C(C=C(Cl)Cl)C1C(=O)OCc1cccc(Oc2ccccc2)c1 (stereo not drawn)		inactive

Compound	activity change, negative = inhibition	Potency
CCCOCCOCCOCCO	-1% (inactive)	
N=C(N)c1ccc2cc(OC(=O)c3ccc(N=C(N)N)cc3)ccc2c1	-9.27% [at 42.5 µM] (inactive)	
CC(=O)N(c1onc(C)c1C)S(=O)(=O)c1ccc(N)cc1	-0.287% [at 42.5 µM] (inactive)	
OC[C@H]1O[C@@H](O[C@H]2[C@H](O)[C@@H](O)[C@H](O)O[C@@H]2CO)[C@H](O)[C@@H](O)[C@H]1O	1.68% (inactive)	
c1ccc2c(c1)CCC2	-1.05% (inactive)	
CN(C)c1ccc(/C=C/c2ccc([N+](=O)[O-])cc2)cc1	1.64% [at 8.39 µM] (inactive)	
NCCC(O)(P(=O)(O)O)P(=O)(O)O	6.33% [at 42.5 µM] (inactive)	
CO[Si](OC)(OC)c1ccccc1	-2.21% (inactive)	
O=C(c1ccc(Cl)cc1)c1ccc(Cl)cc1	3.76% (inactive)	
CC[C@H]1CN2CCc3cc(OC)c(OC)cc3[C@@H]2C[C@@H]1C[C@H]1NCCc2cc(OC)c(OC)cc21		inactive
CC(C)c1cccc(O)c1	4.52% (inactive)	
CC(C)CC=O	-1.74% (inactive)	
O=P(OC(CCl)CCl)(OC(CCl)CCl)OC(CCl)CCl	-26.2% (inactive)	
CC/C=C\CC1=C(C)CCC1=O	0.905% (inactive)	
CCC(C)S (stereo not drawn)	-1.77% [at 3.27 µM] (inactive)	
CCCCOC(=O)C(C)OC(=O)CCC (stereo not drawn)	1.42% (inactive)	
CCCC=O	-0.118% (inactive)	
